This is an account of results in publication PMC4336329 (PLoS ONE, 2015).

In all, about 310,000 compounds went through this assay and about 14,000 (4.5%) showed an effect of 50% or more. Effects have a minus sign here. This is one part of a sample in which strong results are shown more often than they occur.
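Note: peak tail current of the secondary pulse compared with the same well before compound.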

In this assay the target is human ether-à-go-go-related gene (hERG) potassium channel (human, UniProt Q12809). The assay is described as follows: primary screen, population patch clamp on CHO cells stably expressing hERG; higher = less effect of the substance.
Sequence of human ether-à-go-go-related gene (hERG) potassium channel (Q12809 whole entry, looked up): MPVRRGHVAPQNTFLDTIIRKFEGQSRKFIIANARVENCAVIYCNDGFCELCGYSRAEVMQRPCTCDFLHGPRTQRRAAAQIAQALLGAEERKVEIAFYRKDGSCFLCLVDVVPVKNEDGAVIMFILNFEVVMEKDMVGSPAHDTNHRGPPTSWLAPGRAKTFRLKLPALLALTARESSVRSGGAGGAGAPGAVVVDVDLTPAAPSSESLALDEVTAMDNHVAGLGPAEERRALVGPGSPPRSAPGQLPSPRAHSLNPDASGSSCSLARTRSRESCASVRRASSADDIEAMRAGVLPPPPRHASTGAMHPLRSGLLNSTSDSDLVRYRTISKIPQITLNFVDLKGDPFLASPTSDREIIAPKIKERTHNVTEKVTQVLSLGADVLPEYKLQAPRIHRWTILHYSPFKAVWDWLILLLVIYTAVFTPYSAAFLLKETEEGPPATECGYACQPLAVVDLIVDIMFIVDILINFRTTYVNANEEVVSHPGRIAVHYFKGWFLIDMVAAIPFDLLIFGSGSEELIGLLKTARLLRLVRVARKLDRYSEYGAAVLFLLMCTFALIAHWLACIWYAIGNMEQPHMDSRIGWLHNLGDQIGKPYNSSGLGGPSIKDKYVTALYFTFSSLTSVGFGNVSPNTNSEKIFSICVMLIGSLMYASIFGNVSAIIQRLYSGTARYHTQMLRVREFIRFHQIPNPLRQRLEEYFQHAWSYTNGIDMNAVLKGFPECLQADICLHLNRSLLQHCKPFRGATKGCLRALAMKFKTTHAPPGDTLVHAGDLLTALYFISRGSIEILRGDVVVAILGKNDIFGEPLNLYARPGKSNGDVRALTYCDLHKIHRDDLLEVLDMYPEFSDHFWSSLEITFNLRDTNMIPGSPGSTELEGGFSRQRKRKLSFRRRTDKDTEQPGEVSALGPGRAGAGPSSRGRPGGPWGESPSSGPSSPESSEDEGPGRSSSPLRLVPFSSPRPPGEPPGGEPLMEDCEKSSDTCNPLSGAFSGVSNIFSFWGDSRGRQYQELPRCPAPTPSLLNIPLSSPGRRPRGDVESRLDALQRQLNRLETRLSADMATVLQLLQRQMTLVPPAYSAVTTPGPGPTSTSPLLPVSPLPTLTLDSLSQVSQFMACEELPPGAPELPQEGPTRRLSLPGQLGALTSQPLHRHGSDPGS
For the compound `Cc1nn(S(=O)(=O)N2CCOCC2)c(C)c1Br`, the “hERG current change (%, negative = inhibition) at 10uM” value is reported as -0.162%.
Regarding `O=C(N/N=C/c1ccncc1)c1ccc(OCc2ccccc2)cc1`, the “hERG current change (%, negative = inhibition) at 10uM” value is -0.12%.
As for `O=C(c1ccc2nc[nH]c2c1)N1CCN(c2ncc(C(F)(F)F)cc2Cl)CC1`, the figure is -53.6%; as for `FC(F)(F)c1ccc2c(c1)n(Cc1ccccc1)c1[n+]2CCCCC1.[Cl-]`, -24%; as for `Cc1cccc(NC(=O)c2cc3c([nH]c4ccccc43)c(C)n2)c1C`, 11.6%.
With `Cc1ccccc1-c1ncc(CN2CCC(CO)(CCCc3ccccc3)CC2)cn1` the figure was -10.9%; with `Cc1ccc(C2=Nc3cccnc3C(c3ccccc3)=NN2)cc1`, 0.802%; with `CC(C)NCC(O)c1ccc(C2CCCC2)cc1.O=C(O)/C=C\C(=O)O` (stereo not shown), -15.5%.
With `O=C(C1CCCN(S(=O)(=O)c2ccccc2)C1)N1CCN(c2ccc(F)cc2)CC1` (stereo not shown), the “hERG current change (%, negative = inhibition) at 10uM” value is on record as -75.7%.
With `Oc1ccc2ccccc2c1CN1CCOCC1`, the “hERG current change (%, negative = inhibition) at 10uM” value is recorded as -6.06%.
As for `COc1ccccc1NC(=O)C(C)OC(=O)c1ccc(-n2cnnn2)cc1` (stereo not shown), the figure is -87.5%; as for `O=C(Nc1nnc(-c2ccccc2F)s1)Nc1ccccc1F`, 23.3%; as for `Cc1cccc(-n2ncc3c2CCCC3NC(=O)C2CCOCC2)c1C` (stereo not shown), 6.59%.
As for `CCNc1nc2[nH]c(=O)c3c(c2s1)OC(N)=C(C#N)C3c1ccc(C)cc1` (stereo not shown), the “hERG current change (%, negative = inhibition) at 10uM” value is listed as 1.97%.
As for `O=C(CN1CCCCC1)Nc1ccccc1`, the figure is -1.04%; as for `COCCCNCCCCSc1ccc(Cl)cc1`, -37.9%.
As for `O=C1CCCc2c1cc(C(=O)NCc1ccco1)c(=O)n2-c1ccccc1`, the figure is -10.3%; as for `CCCN(Cc1ccco1)S(=O)(=O)c1ccc(OC)c(OC)c1`, 0.00658%; as for `O=C1O/C(=C/c2ccccc2)c2ccccc21`, -3.12%.
With `Cc1c(CNCCc2ccccc2)c(C(=O)O)c(C)n1-c1ccccc1` the figure was 12.1%; with `N#Cc1ccc(OCC(O)CN2CCN(CC(O)COc3ccc(C#N)cc3)CC2)cc1` (stereo not shown), -86.1%; with `C=CCc1c(C)nc(C)nc1N/N=C/c1ccc(F)cc1`, -30.9%.
As to `CCOC(=O)c1c(-c2ccc(-c3ccccc3)cc2)csc1NC(=O)CCN1CCOCC1`, the “hERG current change (%, negative = inhibition) at 10uM” value is given as 13.8%.
As for `Cc1nc2oc3ccc(Cl)cc3c(=O)c2cc1C(=O)O`, the figure is 19%.
As for `CC(=O)Nc1ccc(-c2cc(C(=O)O)c3ccccc3n2)cc1`, the figure is 17.2%; as for `CC1CCCCN1C(=O)C1CCN(S(=O)(=O)c2ccc(-n3cnnn3)cc2)CC1` (stereo not shown), -61.5%; as for `CCC(C(=O)c1ccc2ncccc2c1)c1ccccc1` (stereo not shown), -52.7%.
As for `O=C(Cc1ccsc1)N1CCc2c([nH]c3ccccc23)C1c1ccccn1` (stereo not shown), the “hERG current change (%, negative = inhibition) at 10uM” value worked out at 4.87%.
With `CCOc1ccc(/C=C/C(=O)N(CC)CC(=O)NCc2cccs2)cc1OC` the figure was -28.3%.
As for `CC(C)(C)c1ccc(C(=O)NC2CCN(Cc3ccccc3)CC2)cc1`, the figure is -65.3%; as for `Cc1cc(NC(=O)CSc2nncc(=O)n2N)no1`, 1.99%.
With `CCc1ccc(N2CCN(CCNC(=O)Nc3ccc(OC)cc3)CC2)cc1` the figure was -29.9%; with `Cc1ccc(NC2=C(Cl)C(=O)OC2OC(=O)c2ccc(C)cc2)cc1` (stereo not shown), -51.7%.
In the case of `Cc1sc2ncnc(N3CCC(C(=O)Nc4cc(Cl)ccc4Cl)CC3)c2c1C`, the “hERG current change (%, negative = inhibition) at 10uM” value came to 4.42%.
Take `Cc1c(C(=O)Nc2cccc(Cl)c2)cn2c(nc3ccccc32)c1C#N`: the “hERG current change (%, negative = inhibition) at 10uM” value is reported as 6.75%.
As for `COc1ccccc1-n1c(C)nnc1SCC(=O)NCc1ccccc1`, the figure is 11.5%; as for `COc1ccc(CN2CCN(CC3CC3)CC2CCO)cc1C` (stereo not shown), -0.194%; as for `CCC(C(=O)O)n1nc(-c2ccccc2)c2cc(Cl)ccc21` (stereo not shown), 13.8%.
In the case of `Cc1c(C(=O)Nc2ccc(OCc3ccccc3)cc2)cccc1[N+](=O)[O-]`, the “hERG current change (%, negative = inhibition) at 10uM” value is on record as -0.125%.
As for `CC(C)N1CCC(N2CCN(Cc3cnc(-c4ccccc4)s3)CC2CCO)CC1` (stereo not shown), the “hERG current change (%, negative = inhibition) at 10uM” value is on record as -15.6%.
Turning to `COc1ccccc1N1CCN(CC(O)COc2cccc3ccccc23)CC1.Cl` (stereo not shown), the “hERG current change (%, negative = inhibition) at 10uM” value is listed as -68.3%.
As for `CC1CN(C(=O)c2cccc(COc3ccccc3Cl)c2)CC(C)O1` (stereo not shown), the figure is -49.3%; as for `COc1ccc2c(C)cc(N3CCOCC3)nc2c1`, -7.7%.
With `O=C(OCc1cccc([N+](=O)[O-])c1)c1cc2ccccc2oc1=O` the figure was 20.7%; with `O=Cc1cn(CCOc2ccccc2)c2ccccc12`, 4.98%.
As for `Cc1cc(C(=O)NCC(c2ccco2)N2CCCC2)c2ccccc2n1` (stereo not shown), the figure is 6.54%; as for `Cc1ccccc1C(=O)NCCCc1ccccc1`, 12.5%; as for `COc1ccccc1N1CCN(C2CCN(C(=O)c3cccs3)CC2)CC1`, -38.2%.
`CCc1c(C)sc(NC(=S)N2CCN(C(=O)C3CCCO3)CC2)c1C(=O)OC` (stereo not shown): the “hERG current change (%, negative = inhibition) at 10uM” value is given as -13%.
Consider `CC(C)(C)NC(=O)C(c1ccncc1)N(CC1CCCO1)C(=O)Cn1nnc(-c2ccc(F)cc2)n1` (stereo not shown), for which the “hERG current change (%, negative = inhibition) at 10uM” value is -3.33%.
For the compound `O=C(NC(=S)Nc1ccccc1N1CCCCC1)c1ccc(-c2cccc([N+](=O)[O-])c2)o1`, the “hERG current change (%, negative = inhibition) at 10uM” value is 4.88%.
With `Cc1ccc2[nH]c(=O)c(CN(CCCN3CCOCC3)C(=O)NC3CCCCC3)cc2c1` the figure was -25.7%; with `O=C(CSc1ncccn1)N/N=C/c1ccccc1[N+](=O)[O-]`, 11.3%; with `CCN(CC)S(=O)(=O)c1cccc(-c2n[nH]c(=S)n2/N=C/c2ccc(C(=O)OC)cc2)c1`, -34%.
With `COc1cc(C=Nc2c(C)cc(C)cc2C)ccc1OC(C)=O` the figure was 10.6%; with `CC(=O)N1CCc2c(sc(NC(=O)CCS(=O)(=O)c3ccc(C)cc3)c2C(N)=O)C1`, 2.54%; with `O=C(CN(Cc1ccc(Cl)cc1)C(=O)c1csnn1)NCc1ccc(F)cc1`, -66.6%.
With `Cc1ccc(C(=O)NCc2ccccn2)o1`, the “hERG current change (%, negative = inhibition) at 10uM” value is reported as 4.94%.
